Test results taken from PubChem BioAssay AID504546 (Broad Institute, 2011).
Records with an inconclusive call do not appear. The source made the active and inactive calls.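 The calls were made as follows: active = every repeat run fits a falling-signal curve with half-maximal potency within ten times top tested dose; inconclusive = runs disagree, or flat moderate drop, or poor fit; inactive = every run inactive, including signal moving upward.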

Assay: ADP-Glo luciferase signal interference – biochemical, luminescence, cherry-picked samples, set 2, artefact control for CDK5 inhibitor project, dose response (AID 504546);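 also: 0% = DMSO wells and -100% = wells lacking ADP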
Conditions: ADP-Glo detection reagent counter screen, 5 uM ADP; series mostly up to 30 µM; activity change, negative = inhibition: at the top concentration

SMILES | activity change, negative = inhibition
CNS(=O)(=O)c1ccc2c3c(cccc13)C(=O)N2 | 16.5% (inactive)
O=C(O)CCC(=O)NCCn1c(-c2ccccc2)csc1=Nc1ccccc1 | -3.75% (inactive)
C=CC(=O)Nc1ccc(Nc2ccnc(Nc3ccc(N4CCN(C)CC4)cc3)n2)cc1 | 15.2% (inactive)
CC(C)(C)N=Cc1c(O)ccc2oc3c(c12)CCCC3 | 2.31% (inactive)
COc1cc2c(ccc3cc(OC)c(OC)c(O)c32)cc1O | -0.298% (inactive)
CC(C)n1cnc2c(NCc3ccccc3)nc(NCc3ccccc3)nc21 | 20.6% (inactive)
Cc1ccc(Nc2nc(NCCO)nc3c2cnn3C)cc1Cl | -8.75% (inactive)
NC1=NC(=O)/C(=C/c2ccc(-c3ccc(S(N)(=O)=O)cc3)o2)S1 | 13.8% (inactive)
FC(F)(F)c1ccc(N/N=C/c2cccnc2)nc1 | 18.8% (inactive)
O=C(NNC(=O)c1ccco1)c1ccccc1 | 4.63% (inactive)
O=C(c1ccc2c(c1)OCO2)N1CCN(c2ccccn2)CC1 | 13% (inactive)
O=[N+]([O-])c1ccc2c(c1)/C(=N\O)c1ccccc1-2 | -10.3% (inactive)
COc1cc(C(=O)N2CCN(c3ccccn3)CC2)cc(OC)c1OC | -10.2% (inactive)
O=C(NNC(=O)c1ccccn1)c1ccc(OC(F)F)cc1 | 5.32% (inactive)
CCC(C)Oc1cc(-c2ccnc(Nc3cccc(Cl)c3)n2)ccn1 (stereo not given) | 7.1% (inactive)
